Source: ChEMBL document CHEMBL1961873, “Compounds: GSK PKIS; Assays: Nanosyn kinase panel” (2012)

Key:
[1] = molecular target: T1, Ephrin type-B receptor 2 (Homo sapiens) (UniProt P29323); settings: at 1 µM
T1 sequence (whole entry): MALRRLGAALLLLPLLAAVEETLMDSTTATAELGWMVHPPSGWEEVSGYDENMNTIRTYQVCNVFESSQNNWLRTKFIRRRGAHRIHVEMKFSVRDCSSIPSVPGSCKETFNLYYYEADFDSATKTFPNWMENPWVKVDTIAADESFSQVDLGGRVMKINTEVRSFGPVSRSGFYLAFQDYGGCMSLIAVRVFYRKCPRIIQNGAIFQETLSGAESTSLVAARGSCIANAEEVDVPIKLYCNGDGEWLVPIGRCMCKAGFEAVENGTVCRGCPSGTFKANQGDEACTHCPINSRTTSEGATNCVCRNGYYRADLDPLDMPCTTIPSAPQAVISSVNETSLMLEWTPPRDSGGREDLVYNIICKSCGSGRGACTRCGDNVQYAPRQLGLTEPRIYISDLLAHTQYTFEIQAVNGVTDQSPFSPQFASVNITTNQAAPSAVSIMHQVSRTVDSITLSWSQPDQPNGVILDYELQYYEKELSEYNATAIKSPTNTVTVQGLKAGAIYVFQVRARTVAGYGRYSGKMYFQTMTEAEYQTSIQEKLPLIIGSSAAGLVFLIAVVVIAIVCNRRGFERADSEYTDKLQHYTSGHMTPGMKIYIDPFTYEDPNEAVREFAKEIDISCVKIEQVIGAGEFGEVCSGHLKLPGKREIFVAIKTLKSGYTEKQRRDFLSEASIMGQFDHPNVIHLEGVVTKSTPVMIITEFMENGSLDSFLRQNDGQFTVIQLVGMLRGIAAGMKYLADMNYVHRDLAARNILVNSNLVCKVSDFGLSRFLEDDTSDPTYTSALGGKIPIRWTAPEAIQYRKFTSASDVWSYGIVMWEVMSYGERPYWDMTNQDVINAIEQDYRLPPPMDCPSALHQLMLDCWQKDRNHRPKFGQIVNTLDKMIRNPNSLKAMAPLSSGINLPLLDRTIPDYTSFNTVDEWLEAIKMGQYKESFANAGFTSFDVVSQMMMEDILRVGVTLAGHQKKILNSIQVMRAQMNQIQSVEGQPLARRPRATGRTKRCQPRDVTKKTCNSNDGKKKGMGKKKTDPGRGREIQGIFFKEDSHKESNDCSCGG

[2] = molecular target: T2, Ephrin type-B receptor 3 (Homo sapiens) (UniProt P54753); settings: at 0.1 µM
T2 sequence (whole entry): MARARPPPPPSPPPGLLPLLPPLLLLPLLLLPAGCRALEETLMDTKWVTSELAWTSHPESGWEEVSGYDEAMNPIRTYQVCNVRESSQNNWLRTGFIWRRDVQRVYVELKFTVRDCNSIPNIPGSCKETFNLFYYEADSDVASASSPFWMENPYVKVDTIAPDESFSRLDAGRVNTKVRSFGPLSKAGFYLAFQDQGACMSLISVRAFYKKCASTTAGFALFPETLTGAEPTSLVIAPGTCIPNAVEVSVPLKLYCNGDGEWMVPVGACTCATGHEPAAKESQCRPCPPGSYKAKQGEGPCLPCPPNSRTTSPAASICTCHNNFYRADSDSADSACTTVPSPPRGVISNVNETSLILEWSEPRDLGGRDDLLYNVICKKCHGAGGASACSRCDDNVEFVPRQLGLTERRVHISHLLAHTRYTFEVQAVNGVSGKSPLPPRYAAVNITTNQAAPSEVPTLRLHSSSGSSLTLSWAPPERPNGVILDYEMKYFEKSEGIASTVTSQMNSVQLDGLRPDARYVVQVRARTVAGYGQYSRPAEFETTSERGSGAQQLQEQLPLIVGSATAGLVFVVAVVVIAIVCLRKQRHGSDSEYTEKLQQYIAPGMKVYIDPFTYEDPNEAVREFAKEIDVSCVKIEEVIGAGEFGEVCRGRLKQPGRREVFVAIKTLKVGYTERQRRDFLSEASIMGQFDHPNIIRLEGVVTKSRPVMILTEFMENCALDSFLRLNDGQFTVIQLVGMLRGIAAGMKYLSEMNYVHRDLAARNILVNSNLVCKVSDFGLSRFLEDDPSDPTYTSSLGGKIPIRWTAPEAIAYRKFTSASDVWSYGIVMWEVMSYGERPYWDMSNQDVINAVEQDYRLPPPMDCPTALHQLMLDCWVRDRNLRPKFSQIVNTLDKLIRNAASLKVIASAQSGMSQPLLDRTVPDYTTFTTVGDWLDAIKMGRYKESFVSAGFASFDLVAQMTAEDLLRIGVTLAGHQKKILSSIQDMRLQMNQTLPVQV

[3] = molecular target: T2, Ephrin type-B receptor 3 (Homo sapiens); settings: at 1 µM
[4] = molecular target: T3, Ephrin type-B receptor 4 (Homo sapiens) (UniProt P54760); settings: at 0.1 µM
T3 sequence (whole entry): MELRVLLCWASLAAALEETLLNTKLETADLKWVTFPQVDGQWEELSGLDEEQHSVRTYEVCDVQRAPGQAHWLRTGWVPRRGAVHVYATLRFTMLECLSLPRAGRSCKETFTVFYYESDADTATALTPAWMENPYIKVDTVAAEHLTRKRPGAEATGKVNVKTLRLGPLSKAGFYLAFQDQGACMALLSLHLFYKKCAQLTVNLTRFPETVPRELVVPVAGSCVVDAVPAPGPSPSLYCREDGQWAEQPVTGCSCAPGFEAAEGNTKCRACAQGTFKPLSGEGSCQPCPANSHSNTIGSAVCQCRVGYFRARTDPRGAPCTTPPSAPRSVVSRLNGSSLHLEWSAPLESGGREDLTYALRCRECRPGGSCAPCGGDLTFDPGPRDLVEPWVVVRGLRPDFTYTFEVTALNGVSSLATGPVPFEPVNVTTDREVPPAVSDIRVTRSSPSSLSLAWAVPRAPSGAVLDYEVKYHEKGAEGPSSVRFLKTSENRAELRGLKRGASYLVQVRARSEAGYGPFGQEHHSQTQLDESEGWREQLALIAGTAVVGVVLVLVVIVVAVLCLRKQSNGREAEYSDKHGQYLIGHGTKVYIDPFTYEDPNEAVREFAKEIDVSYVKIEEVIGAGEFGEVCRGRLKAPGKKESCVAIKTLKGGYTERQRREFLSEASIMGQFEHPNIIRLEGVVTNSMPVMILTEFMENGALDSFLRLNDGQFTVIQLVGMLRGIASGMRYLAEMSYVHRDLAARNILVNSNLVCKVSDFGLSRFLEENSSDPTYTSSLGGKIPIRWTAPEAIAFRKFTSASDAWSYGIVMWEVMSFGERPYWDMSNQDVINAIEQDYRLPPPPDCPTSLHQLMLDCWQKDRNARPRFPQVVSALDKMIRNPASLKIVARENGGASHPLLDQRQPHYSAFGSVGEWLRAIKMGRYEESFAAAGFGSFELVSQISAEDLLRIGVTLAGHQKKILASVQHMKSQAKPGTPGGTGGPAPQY

[5] = molecular target: T3, Ephrin type-B receptor 4 (Homo sapiens); settings: at 1 µM
[6] = molecular target: Receptor tyrosine-protein kinase erbB-4 (Homo sapiens) (UniProt Q15303); settings: at 0.1 µM
Chain of Receptor tyrosine-protein kinase erbB-4 (Homo sapiens) (Q15303 whole entry): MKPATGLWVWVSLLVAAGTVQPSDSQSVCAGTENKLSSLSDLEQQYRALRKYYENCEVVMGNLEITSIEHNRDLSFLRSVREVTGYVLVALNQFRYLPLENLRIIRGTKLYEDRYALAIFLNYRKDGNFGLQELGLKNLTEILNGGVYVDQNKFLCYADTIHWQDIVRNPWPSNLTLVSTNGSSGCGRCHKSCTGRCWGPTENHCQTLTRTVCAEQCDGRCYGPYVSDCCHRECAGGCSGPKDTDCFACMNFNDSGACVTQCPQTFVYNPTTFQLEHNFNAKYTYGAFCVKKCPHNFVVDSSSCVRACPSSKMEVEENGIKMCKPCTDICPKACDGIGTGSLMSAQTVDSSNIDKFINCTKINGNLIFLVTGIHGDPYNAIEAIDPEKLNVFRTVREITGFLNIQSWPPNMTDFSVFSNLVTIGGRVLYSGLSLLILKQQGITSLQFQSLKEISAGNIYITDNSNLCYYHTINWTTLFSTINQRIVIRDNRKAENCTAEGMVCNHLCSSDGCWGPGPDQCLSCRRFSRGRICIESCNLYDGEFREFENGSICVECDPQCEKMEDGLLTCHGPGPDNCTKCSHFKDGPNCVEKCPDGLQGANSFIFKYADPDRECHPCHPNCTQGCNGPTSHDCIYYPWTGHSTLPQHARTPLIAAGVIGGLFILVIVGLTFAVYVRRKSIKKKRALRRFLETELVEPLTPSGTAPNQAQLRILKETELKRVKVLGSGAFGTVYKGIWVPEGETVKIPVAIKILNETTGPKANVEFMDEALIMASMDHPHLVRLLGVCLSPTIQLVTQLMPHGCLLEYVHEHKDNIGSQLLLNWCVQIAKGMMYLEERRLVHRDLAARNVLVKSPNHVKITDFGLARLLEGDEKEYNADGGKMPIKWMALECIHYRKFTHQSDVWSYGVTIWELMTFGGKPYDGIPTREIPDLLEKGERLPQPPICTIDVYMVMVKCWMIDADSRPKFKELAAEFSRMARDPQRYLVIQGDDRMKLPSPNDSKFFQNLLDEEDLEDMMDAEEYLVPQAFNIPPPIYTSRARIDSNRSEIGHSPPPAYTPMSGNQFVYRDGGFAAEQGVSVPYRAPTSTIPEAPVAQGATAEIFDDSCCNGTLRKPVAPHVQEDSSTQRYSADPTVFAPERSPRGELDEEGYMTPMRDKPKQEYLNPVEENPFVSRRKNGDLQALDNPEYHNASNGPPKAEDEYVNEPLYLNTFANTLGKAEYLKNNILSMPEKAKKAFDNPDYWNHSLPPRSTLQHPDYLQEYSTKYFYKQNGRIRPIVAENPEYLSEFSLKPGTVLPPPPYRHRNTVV

[7] = molecular target: Receptor tyrosine-protein kinase erbB-4 (Homo sapiens) (UniProt Q15303); settings: at 1 µM
[8] = molecular target: Tyrosine-protein kinase Fer (Homo sapiens) (UniProt P16591); settings: at 0.1 µM
Chain of Tyrosine-protein kinase Fer (Homo sapiens) (P16591 whole entry, looked up): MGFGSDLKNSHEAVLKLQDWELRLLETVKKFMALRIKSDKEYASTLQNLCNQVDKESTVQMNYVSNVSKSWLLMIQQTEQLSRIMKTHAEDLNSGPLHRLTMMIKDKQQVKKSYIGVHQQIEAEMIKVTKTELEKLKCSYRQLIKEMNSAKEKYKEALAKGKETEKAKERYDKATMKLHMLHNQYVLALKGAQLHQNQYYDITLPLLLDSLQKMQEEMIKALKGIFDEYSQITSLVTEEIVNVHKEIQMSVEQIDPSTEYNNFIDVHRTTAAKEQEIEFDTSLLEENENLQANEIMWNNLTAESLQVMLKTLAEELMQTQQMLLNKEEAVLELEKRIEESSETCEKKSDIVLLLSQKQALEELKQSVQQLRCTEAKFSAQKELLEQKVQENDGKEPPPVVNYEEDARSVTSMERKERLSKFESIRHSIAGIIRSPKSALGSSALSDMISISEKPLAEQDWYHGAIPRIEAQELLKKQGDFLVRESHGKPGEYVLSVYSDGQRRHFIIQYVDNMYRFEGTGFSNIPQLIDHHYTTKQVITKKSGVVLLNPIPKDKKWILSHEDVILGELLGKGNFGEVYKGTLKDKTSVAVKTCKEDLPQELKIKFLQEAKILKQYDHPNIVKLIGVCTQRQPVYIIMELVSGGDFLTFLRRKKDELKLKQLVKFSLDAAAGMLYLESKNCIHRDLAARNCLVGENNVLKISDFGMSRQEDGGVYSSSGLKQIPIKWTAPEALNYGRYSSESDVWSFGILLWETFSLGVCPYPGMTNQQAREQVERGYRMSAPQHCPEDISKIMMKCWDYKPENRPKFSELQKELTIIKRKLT

[9] = molecular target: Tyrosine-protein kinase Fer (Homo sapiens) (UniProt P16591); settings: at 1 µM
[10] = molecular target: Tyrosine-protein kinase Fes/Fps (Homo sapiens) (UniProt P07332); settings: at 0.1 µM
[11] = molecular target: Tyrosine-protein kinase Fes/Fps (Homo sapiens) (UniProt P07332); settings: at 1 µM
[12] = molecular target: Fibroblast growth factor receptor 1 (Homo sapiens) (UniProt P11362); settings: at 0.1 µM
[13] = molecular target: Fibroblast growth factor receptor 1 (Homo sapiens) (UniProt P11362); settings: at 1 µM
[14] = molecular target: Fibroblast growth factor receptor 2 (Homo sapiens) (UniProt P21802); settings: at 0.1 µM
[15] = molecular target: Fibroblast growth factor receptor 2 (Homo sapiens) (UniProt P21802); settings: at 1 µM
[16] = molecular target: Fibroblast growth factor receptor 3 (Homo sapiens) (UniProt P22607); settings: at 0.1 µM
Chain of Fibroblast growth factor receptor 3 (Homo sapiens) (P22607 23-806 limits assumed): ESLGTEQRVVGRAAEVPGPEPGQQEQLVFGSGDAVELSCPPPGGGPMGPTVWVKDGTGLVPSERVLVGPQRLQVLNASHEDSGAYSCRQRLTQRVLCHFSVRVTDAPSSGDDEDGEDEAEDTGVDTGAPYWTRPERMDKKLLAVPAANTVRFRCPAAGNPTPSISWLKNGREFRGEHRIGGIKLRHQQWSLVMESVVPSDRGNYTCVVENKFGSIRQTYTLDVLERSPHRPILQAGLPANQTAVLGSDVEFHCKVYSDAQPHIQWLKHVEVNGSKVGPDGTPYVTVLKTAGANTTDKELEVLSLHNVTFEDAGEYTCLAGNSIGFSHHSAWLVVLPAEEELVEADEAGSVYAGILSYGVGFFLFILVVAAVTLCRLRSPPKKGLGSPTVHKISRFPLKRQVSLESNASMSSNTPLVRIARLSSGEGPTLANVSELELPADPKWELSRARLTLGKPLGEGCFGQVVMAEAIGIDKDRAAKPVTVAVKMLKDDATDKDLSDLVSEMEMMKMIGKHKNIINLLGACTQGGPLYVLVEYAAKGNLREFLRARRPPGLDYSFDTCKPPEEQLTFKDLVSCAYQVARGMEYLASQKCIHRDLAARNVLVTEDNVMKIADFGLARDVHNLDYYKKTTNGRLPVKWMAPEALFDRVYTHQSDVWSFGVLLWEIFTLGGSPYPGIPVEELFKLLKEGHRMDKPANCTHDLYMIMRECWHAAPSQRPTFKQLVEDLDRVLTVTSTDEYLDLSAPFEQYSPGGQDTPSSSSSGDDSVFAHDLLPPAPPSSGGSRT

[17] = molecular target: Fibroblast growth factor receptor 3 (Homo sapiens) (UniProt P22607); settings: at 1 µM
[18] = molecular target: Fibroblast growth factor receptor 4 (Homo sapiens) (UniProt P22455); settings: at 0.1 µM;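 also: values are mean percent inhibition of FGFR4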
Chain of Fibroblast growth factor receptor 4 (Homo sapiens) (P22455 22-802 limits assumed): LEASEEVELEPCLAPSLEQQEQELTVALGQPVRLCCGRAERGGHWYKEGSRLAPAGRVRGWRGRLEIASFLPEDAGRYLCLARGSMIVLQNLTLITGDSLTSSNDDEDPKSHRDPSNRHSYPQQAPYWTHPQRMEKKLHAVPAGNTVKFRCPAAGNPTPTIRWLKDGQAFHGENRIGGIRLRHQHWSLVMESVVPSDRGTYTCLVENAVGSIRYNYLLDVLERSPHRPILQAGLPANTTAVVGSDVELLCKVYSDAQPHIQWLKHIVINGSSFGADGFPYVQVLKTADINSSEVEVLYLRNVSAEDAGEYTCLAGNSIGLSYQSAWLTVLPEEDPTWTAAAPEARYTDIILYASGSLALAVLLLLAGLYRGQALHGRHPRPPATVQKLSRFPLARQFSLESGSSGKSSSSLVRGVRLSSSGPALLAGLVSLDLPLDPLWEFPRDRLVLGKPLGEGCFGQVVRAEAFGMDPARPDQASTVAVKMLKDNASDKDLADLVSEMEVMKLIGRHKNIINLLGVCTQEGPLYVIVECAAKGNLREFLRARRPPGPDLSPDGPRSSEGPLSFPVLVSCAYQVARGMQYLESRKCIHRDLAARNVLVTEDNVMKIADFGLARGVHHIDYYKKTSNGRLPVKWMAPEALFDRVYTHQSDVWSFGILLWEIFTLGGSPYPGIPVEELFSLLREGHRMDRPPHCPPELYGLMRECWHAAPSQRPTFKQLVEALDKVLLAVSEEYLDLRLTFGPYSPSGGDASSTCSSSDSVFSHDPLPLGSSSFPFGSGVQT

[19] = molecular target: Receptor tyrosine-protein kinase erbB-2 (Homo sapiens) (UniProt P04626); settings: at 0.1 µM
Chain of Receptor tyrosine-protein kinase erbB-2 (Homo sapiens) (P04626 whole entry): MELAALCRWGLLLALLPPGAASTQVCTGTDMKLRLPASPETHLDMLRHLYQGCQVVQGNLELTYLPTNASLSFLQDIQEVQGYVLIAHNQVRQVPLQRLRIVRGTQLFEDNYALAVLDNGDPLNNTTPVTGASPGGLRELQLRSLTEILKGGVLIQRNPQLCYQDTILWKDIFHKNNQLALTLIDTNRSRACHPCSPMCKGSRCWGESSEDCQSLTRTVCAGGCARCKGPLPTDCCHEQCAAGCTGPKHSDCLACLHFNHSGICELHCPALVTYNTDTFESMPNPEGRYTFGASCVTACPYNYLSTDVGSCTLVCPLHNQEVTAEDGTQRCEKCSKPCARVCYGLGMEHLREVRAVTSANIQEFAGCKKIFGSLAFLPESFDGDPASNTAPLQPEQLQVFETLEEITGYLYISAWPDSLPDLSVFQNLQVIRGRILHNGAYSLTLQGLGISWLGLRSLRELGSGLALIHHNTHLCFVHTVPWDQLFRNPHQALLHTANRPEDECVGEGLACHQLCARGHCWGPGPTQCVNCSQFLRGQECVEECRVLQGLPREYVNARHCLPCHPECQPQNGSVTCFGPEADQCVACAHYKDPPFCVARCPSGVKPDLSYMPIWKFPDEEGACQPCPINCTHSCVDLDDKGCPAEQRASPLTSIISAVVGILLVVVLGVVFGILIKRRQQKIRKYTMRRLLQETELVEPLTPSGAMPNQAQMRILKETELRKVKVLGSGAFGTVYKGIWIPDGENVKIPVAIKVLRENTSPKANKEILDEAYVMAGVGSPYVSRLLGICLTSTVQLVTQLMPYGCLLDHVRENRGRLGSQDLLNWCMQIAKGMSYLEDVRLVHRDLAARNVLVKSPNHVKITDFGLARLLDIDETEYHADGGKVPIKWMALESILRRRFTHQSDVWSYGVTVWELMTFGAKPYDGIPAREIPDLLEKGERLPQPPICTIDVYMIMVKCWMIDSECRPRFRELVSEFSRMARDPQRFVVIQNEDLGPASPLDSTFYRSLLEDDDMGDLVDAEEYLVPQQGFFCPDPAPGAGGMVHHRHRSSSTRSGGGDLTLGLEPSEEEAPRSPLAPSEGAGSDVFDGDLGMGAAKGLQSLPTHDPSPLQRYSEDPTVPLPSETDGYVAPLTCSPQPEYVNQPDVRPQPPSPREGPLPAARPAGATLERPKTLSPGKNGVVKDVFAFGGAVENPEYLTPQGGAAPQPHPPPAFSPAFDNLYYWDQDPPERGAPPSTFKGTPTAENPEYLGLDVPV

[20] = molecular target: Receptor tyrosine-protein kinase erbB-2 (Homo sapiens) (UniProt P04626); settings: at 1 µM

SMILES | inhibition [1] | inhibition [2] | inhibition [3] | inhibition [4] | inhibition [5] | inhibition [6] | inhibition [7] | inhibition [8] | inhibition [9] | inhibition [10] | inhibition [11] | inhibition [12] | inhibition [13] | inhibition [14] | inhibition [15] | inhibition [16] | inhibition [17] | inhibition [18] | inhibition [19] | inhibition [20]
O=C(O[C@H]1CN[C@H](C#Cc2cc3ncnc(Nc4ccc(Cc5ccccc5)cc4)c3s2)C1)N1CCOCC1 | 6.03% | 4.37% | 3.49% | -0.73% | 1.41% | 112% | 107% | -1.21% | -0.65% | 1.87% | 1.71% | 1.97% | 2.47% | 2.52% | 1.51% | 1.73% | 0.73% | 4.79% |  | 
Fc1ccc(-c2nn3ccccc3c2-c2ccncc2)cc1 | 17.7% | 4.48% | 8.05% | 1.73% | 4.73% | 10.8% | 27.2% | 1.5% | 0.75% | 0.57% | 0.96% | 3.29% | 0.56% | -0.01% | 6.38% | 5.68% | 2.66% | 0.84% | 1.52% | 2.31%
CCCN1CCC(c2ccc(Nc3nc(Nc4cc(F)ccc4C(N)=O)c4cc[nH]c4n3)c(OC)c2)CC1 | 8.57% | 7.06% | 2.33% | 3.08% | 2.91% | 34.8% | 76.3% | 77% | 82.4% | 62.5% | 80.5% | 2.31% | 2.41% | 3.25% | 6.48% | 3.99% | 1.74% | -5.38% | 5.68% | 12.9%
c1ccc(-c2nc3n(c2-c2ccc4c(c2)OCO4)CCC3)nc1 | 3.77% | 4.03% | -0.67% | 0.53% | 1.11% | 3.67% | 1.72% | 2.91% | 1.9% | 0.9% | -0.41% | 0.69% | 2.51% | -0.68% | 1.92% | 4.46% | 1.25% | -1.29% | 1.28% | -0.6%
CCn1c(-c2nonc2N)nc2c(C#CC(C)(C)O)ncc(OC3CCNCC3)c21 | 4.11% | 3.01% | 4.06% | 1.92% | 1.63% | 5.65% | 10.3% | -0.68% | 3.91% | 2.9% | 5.88% | 1.54% | -4.66% | 9.23% | 11.4% | 7.92% | 2.73% | 6.43% | 5.64% | 3.93%
COc1cc(N2CCN(C(C)C)CC2)ccc1Nc1nc(Nc2ccc(F)cc2C(N)=O)c2cc[nH]c2n1 | 1.15% | 2.78% | 2.03% | 1.77% | 1.31% | 35.2% | 76.8% | 62.8% | 82.8% | 39.9% | 81.7% | 6.98% | 2.33% | 7.72% | 3.84% | 7.85% | 3.24% | 4.7% | 2.4% | 3.8%
COc1ccc2c(-c3ccnc(Nc4cccc(OC(F)(F)F)c4)n3)cnn2n1 | 14.9% | 3.51% | 5.86% | 0.79% | 4.73% | 8.76% | 9.71% | 4.88% | 16.5% | 3.41% | 8.88% | 1.54% | 0.82% | 11.6% | 6.91% | 5.66% | 6.19% | 1.76% | 1.6% | 2.79%
